Measurements from the supplement of paper PMC10981050.
Structures can show the parent of a compound that is named as a salt.

Each compound was assayed on MOLM14 (assay: cell viability relative to vehicle control; higher = less cytotoxic). Details: 10 µM; SRSF2 genotype: SRSF2 wt/wt.
Outline: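 After removal of identity-inconsistent compounds, the Selleck bioactive, kinase and epigenetic probe libraries were screened on CRISPR-edited mutant clones and isogenic wild-type clones of four leukaemia lines. Plates were 384-well, each well holding 2000 cells in 50 µL medium and receiving a single 10 µM acoustically dispensed dose. CellTiter-Glo luminescence was read 48 h later, after the supernatant was taken off. Genedata Screener was used to express viability as percent of the on-plate vehicle control.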

Row | SMILES | cell viability [%]
1 | Cc1ccc(S(=O)(=O)NC(=O)NN2CC3CCCC3C2)cc1 (stereo not given) [Gliclazide (Diamicron)] | 106
2 | CN1CC2c3ccccc3Oc3ccc(Cl)cc3C2C1 (stereo not given) [Asenapine maleate] | 92.6
3 | CC[C@H]1OC(=O)[C@H](C)[C@@H](O[C@H]2C[C@@](C)(OC)[C@@H](O)[C@H](C)O2)[C@H](C)[C@@H](O[C@@H]2O[C@H](C)C[C@H](N(C)C)[C@H]2O)[C@](C)(O)C[C@@H](C)/C(=N\OCOCCOC)[C@H](C)[C@@H](O)[C@]1(C)O [Roxithromycin (Roxl-150)] | 100
4 | CC(C)c1nc(CN(C)C(=O)N[C@H](C(=O)N[C@@H](Cc2ccccc2)C[C@H](O)[C@H](Cc2ccccc2)NC(=O)OCc2cncs2)C(C)C)cs1 [Ritonavir] | 88.3
5 | Nc1nccc(Oc2ccc3c(C(=O)Nc4cccc(C(F)(F)F)c4)cccc3c2)n1 | 102
6 | N[C@@H](Cc1c[nH]c2ccc(O)cc12)C(=O)O [5-hydroxytryptophan (5-HTP)] | 99.1
7 | CCCOc1ccc2c(c1)CC[C@@H]1[C@@H]2CC[C@]2(C)[C@@H](OC)CC[C@@H]12 [Promestriene] | 97.2
8 | CCOCCn1c(N2CCCN(C)CC2)nc2ccccc21 [Emedastine] | 107
9 | COc1cc2c(c(OC)c1OC)-c1c(cc3c(c1OC)OCO3)C[C@H](C)[C@](C)(O)[C@H]2OC(=O)c1ccccc1 [Schisantherin A] | 102
10 | COc1ccc2c(c1O)-c1c(O)c(OC)cc3c1[C@H](C2)[N+](C)(C)CC3 [Magnoflorine] | 100
